Compounds with a hit are over-represented: about 17% of the library has one in this group of screens.
DT40 TDP1 no CPT: qHTS for Inhibitors of human tyrosyl-DNA phosphodiesterase 1 (TDP1): qHTS in cells in absence of CPT. AID 686978, 2013. DT40 Tdp1-/- hTDP1 cells, no CPT, ATP luminescence, 48 h. hit rate 15% among 420,000. Potency, µM (highest dose often 46.2 µM), without a hit: at the highest dose activity change, negative = growth inhibition, actives largely listed as inhibitors; note: % is set by controls: 0 for no effect and ±100 for the full control effect; nearly all actives have a fitted effect of over 55% in size
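Cells were dispensed at 400 per well, compounds added by pin tool, plates incubated ≥48 hr at 37 °C, then CellTiter-Glo added for 30 min at room temperature before luminescence reading. Line: DT40 Tdp1-/- complemented with hTDP1; camptothecin omitted.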
HepG2 viability: counter-screen for TGF-b inhibitors: cytotoxicity in HepG2 cells | HepG2 CAGA-GFP viability, ATP luminescence, 18 h | Potency, µM (titrated, usually from 46.1 µM), without a hit: at the top dose activity change, negative = cytotoxicity, usual class: cytotoxic | hit rate 0.76% among 410,000 | AID 588856
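HepG2 CAGA-GFP cells (1000/well, DMEM with 1% FBS) received compound, then TGF-beta at 500 pg/mL final, and were incubated 18 hours at 37 degrees C. Viability was read by CellTiter-Glo luminescence. Media-only wells were set as complete cell-killing and DMSO as no toxicity.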
ATXN2 expr inh: ATXN2 expression inhibition; HEK-293 ATXN2-luciferase reporter, luminescence, 24 h; Potency, µM (titrated, usually from 57 µM), for inactives: top-dose activity change, negative = inhibition, actives largely listed as inhibitors; hit rate 0.72% among 360,000; AID 1745845; note: % is set by controls: 0 for no effect and ±100 for the full control effect; nearly all actives have a fitted effect of over 55% in size
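qHTS (up to 57 uM final) was run with 24 h compound exposure of reporter cells at 37 °C. Each well was multiplexed: SteadyGlo luminescence measured ATXN2-luciferase expression after a fluorogenic Gly-Phe-AFC viability readout (25 uM final).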
DT40 TDP1 CPT: DT40-hTDP1 cell growth loss with CPT. chicken DT40 Tdp1-/-;hTDP1 cells + 20 nM CPT, ATP luminescence, 48 h. Potency, µM (series often up to 46.2 µM), without a hit: at the highest dose activity change, negative = growth inhibition, most hits filed as inhibitors. hit rate 12% among 420,000; note: % is set by controls: 0 for no effect and ±100 for the full control effect; nearly all actives have a fitted effect of over 55% in size
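Chicken DT40 Tdp1-/- cells complemented with human TDP1, 400 cells/well, exposed to compounds plus 20 nM camptothecin for at least 48 h at 37 C; viability read as ATP content by CellTiter-Glo luminescence.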
TGFb SMAD3 inh: inhibitors of TGF-b signaling | HepG2 CAGA-GFP TGF-b/SMAD3 reporter, GFP fluorescence, 18 h; TGF-beta stimulated, 500 pg/mL final | Potency, µM (highest dose often 46.1 µM), inactives show at the top dose activity, negative = inhibition, actives largely listed as inhibitors | hit rate 1.2% among 410,000; note: % is set by controls: 0 for no effect and ±100 for the full control effect; nearly all actives have a fitted effect of over 65% in size
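Using HEPG2 CAGA-GFP reporter cells at 1000 cells/well, we pinned test compounds, stimulated with recombinant TGF-beta (500 pg/mL final) and measured total well GFP after 18 h.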
ATXN viability: viability counter-screen for ATXN expression inhibitors. S2 cells (HEK-293 line with an ATXN2-luciferase reporter) viability, CellTiter-Fluor protease fluorescence, 24 h. Potency, µM (series often up to 56.7 µM), usual class: cytotoxic. hit rate 0.49% among 400,000; note: nearly all actives have a fitted effect of over 40% in size
Starred values were filed as active, the others as inactive; i = inactive; ? = inconclusive; / = no result given. Calls come from the whole dose curve; as a rule, active = well fitted curve in the direction sought with a large enough effect; inconclusive = small, poorly fitted or top-dose-only effect, or another doubt; inactive = no such curve, though single readings can be large; an effect the other way counts as inactive or inconclusive. Potency is the fitted concentration of half-maximal effect.

SMILES | DT40 TDP1 no CPT | HepG2 viability | ATXN2 expr inh | DT40 TDP1 CPT | TGFb SMAD3 inh | ATXN viability
O=C(CSc1n[nH]c(=O)n1C1CC1)Nc1ccc(F)c([N+](=O)[O-])c1 | -9% | -4% | 5% | 0% | 2% | i
Cc1ccc(NC(=O)COc2ccc(N(C)C(=O)C(C)(C)C)cc2)cc1S(=O)(=O)N1CCCCC1 | 2.3µM* | -32% | ? | 8.2µM* | ? | ?
Cc1nc(S/C(=C/c2ccc(OCc3ccc(C(=O)O)cc3)cc2)C(=O)O)n[nH]1 | -6% | -5% | 0% | 18% | 11% | i
CCOC(=O)N1CCN(S(=O)(=O)N2CCCC(C(=O)NCc3ccccc3OCC)C2)CC1 (stereo not given) | ? | -4% | / | ? | 3% | i
Cc1cccc(C)c1-n1nnnc1C(c1ccnc2ccccc12)N1CCCN(C(=O)OC(C)(C)C)CC1 (stereo not given) | 18µM* | / | -2% | ? | / | i
COc1ccc(S(=O)(=O)N2CCOCC2)cc1C(=O)NCC(c1ccco1)N1CCCC1 (stereo not given) | 15% | -14% | 2% | 8% | -2% | i
CCn1c(=O)c(=O)n(CC)c2cc(N3CCCCC3)c(NC(=O)c3cccc(OC)c3)cc21 | -24% | 2% | -2% | -1% | 15% | i
COc1ccc(S(=O)(=O)N2CCCCC2)cc1NC(=O)CCNC(=O)c1ccco1 | -11% | -3% | -9% | -14% | 3% | i
C/C(CC(C)C)=N/Nc1ccc([N+](=O)[O-])cc1[N+](=O)[O-] | ? | -30% | / | ? | -15% | i
COc1ccc(N2CCN(C(c3cccs3)C(C)NC(=O)C(=O)N3CCCCC3)CC2)cc1 (stereo not given) | -4% | 18% | 1% | -14% | 8% | i
Cc1c(Cl)cccc1NC(=O)N1CCN(C(=O)c2ccco2)CC1 | -29% | -7% | 2% | ? | 3% | i
CC1Cc2ccccc2C[N+]1(C)CC(=O)c1cccc([N+](=O)[O-])c1 (stereo not given) | ? | -25% | / | -27% | -17% | /
O=c1nc2ccccc2c2n1C[C@H](CN1CCN(c3ccccc3)CC1)N2 | 4% | / | / | 6% | / | /
CN(c1ccccc1)S(=O)(=O)c1ccc(C(=O)NCC(c2ccco2)N2CCCCC2)cc1 (stereo not given) | 15µM* | -16% | -15% | ? | -5% | i
Cc1noc(C)c1C(=O)N1CCC1(C)C(=O)NS(=O)(=O)c1ccc(F)cc1F (stereo not given) | 0% | 10% | 12% | 4% | 0% | i
COc1ccccc1-c1cc(C(=O)Nc2c(C)nn(Cc3ccc(Cl)cc3)c2C)no1 | 21µM* | -25% | ? | 21µM* | ? | ?
Cc1c(Cl)cccc1NC(=O)CSc1ccc(-c2ccccn2)nn1 | 23µM* | -14% | / | ? | ? | /
Nc1nc(=O)n([C@H]2C[C@H](O)[C@@H](CO)O2)cc1F | / | / | 0.31µM* | / | / | /
CCOc1ccc(CNC(=O)c2ccc3c(c2)N(CC)CCS3)cc1 | ? | -27% | 8% | ? | -7% | i
O=C(Oc1ccccc1)N1CCN(c2ccccc2F)CC1 | ? | -10% | -22% | ? | -12% | i
COCC(=O)N1CCC2(CC1)CCN(c1ccc(-c3ccccc3)cc1)CC2 | 0.21µM* | / | / | ? | / | /
O=C(CSCSCC(=O)Nc1ccc2c(c1)OCO2)Nc1ccc2c(c1)OCO2 | ? | -32% | -11% | 15µM* | ? | i

High-throughput results from PubChem.
